Assay results taken from PubChem BioAssay AID1159580 (chemical genetic matrix, 2015).
About 2,000 (36%) of roughly 5,500 compounds were called active. Another 18% or so got no clear call; they are omitted. Cut-off read from the data, not from the text of the source: active = normalized growth mostly below about 0.91 (no sharp cut-off); inconclusive = no clear call, values can overlap the other calls; inactive = mostly above about 0.92. The list shows a part of the results.

Experiment: chemical genetic growth profiling, strain panel (AID 1159580);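 note: tested at 20 µM; growth read once vehicle control cultures reached saturation at 30 °C; 1 = growth at the plate median or of vehicle wells; lower values mean less growth of the strain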
Settings: growth OD
[1] = S. cerevisiae deletion strains, locus YAL013W, strain DEP1, hits give low values
[2] = S. cerevisiae deletion strains, locus YDR150W, strain NUM1, hits give low values
[3] = S. cerevisiae deletion strains, locus YGR078C, strain PAC10, hits give low values
[4] = S. cerevisiae deletion strains, locus YGR229C, strain SMI1, hits give low values
[5] = S. cerevisiae deletion strains, locus YJR075W, strain HOC1, hits give low values
[6] = S. cerevisiae deletion strains, locus YMR263W, strain SAP30, hits give low values
[7] = S. cerevisiae deletion strains, locus YMR307W, strain GAS1, hits give low values
[8] = S. cerevisiae deletion strains, locus YNL128W, strain TEP1, hits give low values
[9] = S. cerevisiae deletion strains, locus YNL153C, strain GIM3, hits give low values
[10] = S. cerevisiae deletion strains, locus YNL322C, strain KRE1, hits give low values
[11] = S. cerevisiae deletion strains, locus YPL055C, strain LGE1, hits give low values
[12] = S. cerevisiae deletion strains, locus YPL241C, strain CIN2, hits give low values
[13] = S. cerevisiae deletion strains, locus YAL040C, strain CLN3, hits give low values
[14] = S. cerevisiae deletion strains, locus YDR363W, strain ESC2, hits give low values
[15] = S. cerevisiae deletion strains, locus YER002W, strain NOP16, hits give low values
[16] = S. cerevisiae deletion strains, locus YNL175C, strain NOP13, hits give low values
[17] = S. cerevisiae deletion strains, locus YNL197C, strain WHI3, hits give low values
[18] = S. cerevisiae deletion strains, locus YNL224C, strain SQS1, hits give low values
[19] = S. cerevisiae deletion strains, locus YOR083W, strain WHI5 (second series), hits give low values

Measured: normalized growth

C#CCOS(=O)OC1CCCCC1Oc1ccc(C(C)(C)C)cc1 (stereo unspecified)
inactive: [1] 1.01 | S. cerevisiae deletion strains, locus YBR021W, strain FUR4, hits give low values 1.03 | S. cerevisiae deletion strains, locus YBR229C, strain ROT2, hits give low values 1.02 | S. cerevisiae deletion strains, locus YCL029C, strain bik1, hits give low values 1.01 | S. cerevisiae deletion strains, locus YDL035C, strain GPR1, hits give low values 1 | S. cerevisiae deletion strains, locus YDL074C, strain BRE1, hits give low values 1.07 | S. cerevisiae deletion strains, locus YDL101C, strain DUN1, hits give low values 1.02 | S. cerevisiae deletion strains, locus YDL134C, strain PPH21, hits give low values 1.02 | S. cerevisiae deletion strains, locus YDL185W, strain tfp1, hits give low values 0.982 | S. cerevisiae deletion strains, locus YDL192W, strain arf1, hits give low values 1 | S. cerevisiae deletion strains, locus YDR101C, strain arx1, hits give low values 0.987 | [2] 1.02 | S. cerevisiae deletion strains, locus YDR162C, strain NBP2, hits give low values 1.02 | S. cerevisiae deletion strains, locus YDR318W, strain mcm21, hits give low values 1 | S. cerevisiae deletion strains, locus YDR388W, hits give low values 0.994 | S. cerevisiae deletion strains, locus YDR502C, strain sam2, hits give low values 0.993 | S. cerevisiae deletion strains, locus YEL061C, strain CIN8, hits give low values 1.01 | S. cerevisiae deletion strains, locus YER110C, hits give low values 0.998 | S. cerevisiae deletion strains, locus YER155C, strain BEM2, hits give low values 1.02 | S. cerevisiae deletion strains, locus YER167W, strain BCK2, hits give low values 1.01 | S. cerevisiae deletion strains, locus YGL078C, strain dbp3, hits give low values 0.977 | S. cerevisiae deletion strains, locus YGL086W, strain mad1, hits give low values 1 | S. cerevisiae deletion strains, locus YGL248W, strain PDE1, hits give low values 1.02 | [3] 1.02 | S. cerevisiae deletion strains, locus YGR135W, strain pre9, hits give low values 1 | [4] 1.04 | S. cerevisiae deletion strains, locus YGR252W, strain gcn5, hits give low values 0.987 | S. cerevisiae deletion strains, locus YHR030C, strain SLT2, hits give low values 1.02 | S. cerevisiae deletion strains, locus YHR079C, strain IRE1 (second series), hits give low values 0.994 | S. cerevisiae deletion strains, locus YHR094C, strain hxt1, hits give low values 0.988 | S. cerevisiae deletion strains, locus YHR129C, strain ARP1, hits give low values 1.02 | S. cerevisiae deletion strains, locus YHR200W, strain rpn10, hits give low values 0.99 | S. cerevisiae deletion strains, locus YIL066C, strain RNR3, hits give low values 1.02 | S. cerevisiae deletion strains, locus YIL073C, strain SPO22, hits give low values 1.01 | S. cerevisiae deletion strains, locus YIL125W, strain kgd1, hits give low values 0.988 | S. cerevisiae deletion strains, locus YIR030C, strain dcg1, hits give low values 0.984 | S. cerevisiae deletion strains, locus YJL095W, strain BCK1, hits give low values 1.02 | S. cerevisiae deletion strains, locus YJL134W, strain LCB3, hits give low values 1.01 | S. cerevisiae deletion strains, locus YJL168C, strain set2, hits give low values 0.989 | S. cerevisiae deletion strains, locus YJL187C, strain SWE1 (second series), hits give low values 1.02 | S. cerevisiae deletion strains, locus YJR043C, strain POL32, hits give low values 1.01 | [5] 1.04 | S. cerevisiae deletion strains, locus YKL009W, strain mrt4, hits give low values 0.971 | S. cerevisiae deletion strains, locus YKL068W, hits give low values 0.994 | S. cerevisiae deletion strains, locus YKL085W, strain MDH1 (second series), hits give low values 0.988 | S. cerevisiae deletion strains, locus YKL085W, strain MDH1, hits give low values 0.988 | S. cerevisiae deletion strains, locus YKL190W, strain CNB1, hits give low values 1 | S. cerevisiae deletion strains, locus YKR001C, strain vps1, hits give low values 0.993 | S. cerevisiae deletion strains, locus YLR039C, strain RIC1, hits give low values 1.04 | S. cerevisiae deletion strains, locus YLR058C, strain SHM2, hits give low values 1.02 | S. cerevisiae deletion strains, locus YLR102C, strain apc9, hits give low values 0.983 | S. cerevisiae deletion strains, locus YLR262C, strain YPT6, hits give low values 1.05 | S. cerevisiae deletion strains, locus YLR268W, strain sec22, hits give low values 0.999 | S. cerevisiae deletion strains, locus YLR330W, strain CHS5, hits give low values 1.02 | S. cerevisiae deletion strains, locus YLR342W, strain FKS1 (second series), hits give low values 1.01 | S. cerevisiae deletion strains, locus YLR371W, strain rom2, hits give low values 0.983 | S. cerevisiae deletion strains, locus YLR418C, strain cdc73, hits give low values 1.02 | S. cerevisiae deletion strains, locus YML016C, strain PPZ1, hits give low values 1.02 | S. cerevisiae deletion strains, locus YML032C, strain rad52, hits give low values 0.986 | S. cerevisiae deletion strains, locus YML124C, strain tub3, hits give low values 0.995 | S. cerevisiae deletion strains, locus YMR078C, strain ctf18, hits give low values 0.996 | S. cerevisiae deletion strains, locus YMR223W, strain ubp8, hits give low values 1 | [6] 1.03 | [7] 1.02 | S. cerevisiae deletion strains, locus YNL067W, strain RPL9B, hits give low values 1.02 | [8] 1.02 | [9] 1.02 | S. cerevisiae deletion strains, locus YNL233W, strain BNI4, hits give low values 1.03 | S. cerevisiae deletion strains, locus YNL250W, strain rad50, hits give low values 0.992 | S. cerevisiae deletion strains, locus YNL271C, strain bni1, hits give low values 0.978 | S. cerevisiae deletion strains, locus YNL298W, strain CLA4, hits give low values 0.998 | S. cerevisiae deletion strains, locus YNL307C, strain MCK1, hits give low values 0.992 | [10] 1.02 | S. cerevisiae deletion strains, locus YNR052C, strain pop2, hits give low values 0.987 | S. cerevisiae deletion strains, locus YOL006C, strain TOP1, hits give low values 1.07 | S. cerevisiae deletion strains, locus YOL012C, strain htz1 0.994 | S. cerevisiae deletion strains, locus YOL147C, strain pex11, hits give low values 0.994 | S. cerevisiae deletion strains, locus YOR061W, strain CKA2, hits give low values 1.01 | S. cerevisiae deletion strains, locus YOR069W, strain VPS5, hits give low values 1 | S. cerevisiae deletion strains, locus YOR136W, strain idh2, hits give low values 0.992 | S. cerevisiae deletion strains, locus YOR144C, strain elg1, hits give low values 0.996 | S. cerevisiae deletion strains, locus YOR184W, strain ser1, hits give low values 0.964 | S. cerevisiae deletion strains, locus YOR316C, strain cot1, hits give low values 0.996 | [11] 1.05 | [12] 1.03 | S. cerevisiae deletion strains, locus YPR119W, strain clb2, hits give low values 0.997 | S. cerevisiae deletion strains, locus YPR141C, strain kar3, hits give low values 0.99 | S. cerevisiae deletion strains, locus YPR163C, strain tif3, hits give low values 0.999 | S. cerevisiae deletion strains, locus YPR167C, strain met16, hits give low values 0.994 | S. cerevisiae deletion strains, strain wtn01, hits give low values 0.991 | S. cerevisiae strains, strain wild type, hits give low values 1.01

CC(C)C[C@H](NC(=O)C1OC1C(=O)O)C(=O)NCCCCN=C(N)N (stereo partly specified)
inactive: [1] 1.01 | [13] 0.949 | S. cerevisiae deletion strains, locus YCL061C, strain MRC1 (second series), hits give low values 0.993 | [2] 0.989 | [14] 1.01 | [15] 0.985 | [3] 0.988 | [4] 1.04 | [6] 0.997 | [8] 0.998 | [16] 0.984 | [17] 0.971 | [18] 1.01 | [19] 0.979 | [11] 1.02 | [12] 0.995

CC(=O)/C(C)=N\O
inactive: [13] 0.972 | [2] 0.972 | [14] 1.07 | [15] 0.994 | [3] 1 | [5] 0.987 | [7] 1.07 | [8] 0.983 | [9] 0.979 | [16] 0.978 | [17] 1 | [18] 1.01 | [10] 1 | [19] 0.986
